# In the supplement of paper PMC10849652:
# About 8,800 targets were measured; listed, in parts, are those with a hit and a random draw of the rest. About 0.5% of all pairs of compound and target were hits. A number with no mark means an inactive call.
# Assays:
# Assay in all cases: log2 fold change, soluble protein after heating vs DMSO (PISA); higher = thermal stabilisation; K562 lysate, 10 uM; active = over 0.2 and 3.5 SD of the protein, either way, in both replicates (recomputed)
# nilotinib = compound: Cc1cn(-c2cc(NC(=O)c3ccc(C)c(Nc4nccc(-c5cccnc5)n4)c3)cc(C(F)(F)F)c2)cn1 [nilotinib]
# Outline: (§1)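 Values give the log-two fold change in thermal stability against solvent controls, from duplicates. Crude K562 extract at 1 mg/mL protein, made by dounce homogenisation in PBS pH 7.4 with 1 mM MgCl2, was treated with 10 μM compound for 30 min. After 3 min heating across 48°C-58°C, aliquots were pooled, adjusted to 0.5% NP-40 at 4°C and centrifuged at 21,000xg for 90 min. The supernatant was measured by TMTpro 16plex LC-MS/MS with channel sums equalised.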
# [1] = compound: Cc1nc(Nc2n[nH]c3c2CN(C(=O)N[C@H](CN(C)C)c2ccccc2)C3(C)C)c2sccc2n1
# Outline: as §1
# dasatinib = compound: Cc1nc(Nc2ncc(C(=O)Nc3c(C)cccc3Cl)s2)cc(N2CCN(CCO)CC2)n1 [dasatinib]
# Outline: as §1
# [2] = compound: Cc1ncc(-c2ccnc(Nc3ccc(S(C)(=O)=O)cc3)n2)n1C(C)C
# Outline: as §1
# [3] = compound: Cn1cc(-c2ccc3c(c2)CCN3C(=O)Cc2cccc(C(F)(F)F)c2)c2c(N)ncnc21
# Outline: as §1
# quisinostat = compound: Cn1cc(CNCC2CCN(c3ncc(C(=O)NO)cn3)CC2)c2ccccc21 [quisinostat]
# Outline: as §1
# tipifarnib = compound: Cn1cncc1[C@@](N)(c1ccc(Cl)cc1)c1ccc2c(c1)c(-c1cccc(Cl)c1)cc(=O)n2C [tipifarnib]
# Outline: as §1
# [4] = compound: NC(=O)Nc1cc(-c2cccc(F)c2)sc1C(=O)N[C@H]1CCCNC1
# Outline: as §1
# [5] = compound: NC(=O)c1cnc(N[C@@H]2CCCC[C@@H]2N)nc1Nc1cccc(-n2nccn2)c1
# Outline: as §1
# [6] = compound: NC1(c2ccc(-c3nc4ccn5c(=O)[nH]nc5c4cc3-c3ccccc3)cc2)CCC1
# Outline: as §1
# [7] = compound: NCC(=O)Nc1ccc(-n2nc(C(F)(F)F)cc2-c2ccc3c(ccc4ccccc43)c2)cc1
# Outline: as §1
# vorinostat = compound: O=C(CCCCCCC(=O)Nc1ccccc1)NO [vorinostat]
# Outline: as §1
# silmitasertib = compound: O=C(O)c1ccc2c(c1)nc(Nc1cccc(Cl)c1)c1ccncc12 [silmitasertib]
# Outline: as §1
# [8] = compound: O=C1NC(=O)C(c2cnc3ccccn23)=C1c1cn2c3c(cc(F)cc13)CN(C(=O)N1CCCCC1)CC2
# Outline: as §1
# entospletinib = compound: c1cn2cc(-c3ccc4cn[nH]c4c3)nc(Nc3ccc(N4CCOCC4)cc3)c2n1 [entospletinib]
# Outline: as §1
# UniProt Q9Y2X9, sequence (Q9Y2X9 whole entry, looked up): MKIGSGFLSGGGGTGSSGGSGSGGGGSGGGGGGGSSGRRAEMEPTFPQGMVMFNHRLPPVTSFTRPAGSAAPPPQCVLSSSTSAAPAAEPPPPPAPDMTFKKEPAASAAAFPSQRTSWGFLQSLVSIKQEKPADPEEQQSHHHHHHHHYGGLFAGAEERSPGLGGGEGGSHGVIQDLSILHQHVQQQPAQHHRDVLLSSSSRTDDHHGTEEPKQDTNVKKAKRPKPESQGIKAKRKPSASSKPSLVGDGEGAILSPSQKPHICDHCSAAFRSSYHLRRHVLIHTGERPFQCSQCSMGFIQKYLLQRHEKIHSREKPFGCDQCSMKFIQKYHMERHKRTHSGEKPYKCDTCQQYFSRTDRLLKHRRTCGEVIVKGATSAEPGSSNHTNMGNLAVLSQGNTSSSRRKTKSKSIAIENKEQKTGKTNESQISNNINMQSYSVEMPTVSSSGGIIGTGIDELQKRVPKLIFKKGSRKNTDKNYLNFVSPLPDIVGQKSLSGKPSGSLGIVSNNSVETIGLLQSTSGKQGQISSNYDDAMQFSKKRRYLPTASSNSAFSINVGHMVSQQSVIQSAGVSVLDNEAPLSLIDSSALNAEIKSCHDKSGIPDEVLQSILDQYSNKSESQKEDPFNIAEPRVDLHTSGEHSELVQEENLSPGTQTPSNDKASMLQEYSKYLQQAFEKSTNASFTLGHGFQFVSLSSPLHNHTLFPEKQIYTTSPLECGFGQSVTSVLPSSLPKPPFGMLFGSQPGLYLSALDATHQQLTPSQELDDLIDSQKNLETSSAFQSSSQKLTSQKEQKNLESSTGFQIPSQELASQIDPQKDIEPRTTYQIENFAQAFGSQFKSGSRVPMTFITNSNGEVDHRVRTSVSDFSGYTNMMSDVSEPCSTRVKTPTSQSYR
# UniProt Q9H582, sequence (Q9H582 whole entry, looked up): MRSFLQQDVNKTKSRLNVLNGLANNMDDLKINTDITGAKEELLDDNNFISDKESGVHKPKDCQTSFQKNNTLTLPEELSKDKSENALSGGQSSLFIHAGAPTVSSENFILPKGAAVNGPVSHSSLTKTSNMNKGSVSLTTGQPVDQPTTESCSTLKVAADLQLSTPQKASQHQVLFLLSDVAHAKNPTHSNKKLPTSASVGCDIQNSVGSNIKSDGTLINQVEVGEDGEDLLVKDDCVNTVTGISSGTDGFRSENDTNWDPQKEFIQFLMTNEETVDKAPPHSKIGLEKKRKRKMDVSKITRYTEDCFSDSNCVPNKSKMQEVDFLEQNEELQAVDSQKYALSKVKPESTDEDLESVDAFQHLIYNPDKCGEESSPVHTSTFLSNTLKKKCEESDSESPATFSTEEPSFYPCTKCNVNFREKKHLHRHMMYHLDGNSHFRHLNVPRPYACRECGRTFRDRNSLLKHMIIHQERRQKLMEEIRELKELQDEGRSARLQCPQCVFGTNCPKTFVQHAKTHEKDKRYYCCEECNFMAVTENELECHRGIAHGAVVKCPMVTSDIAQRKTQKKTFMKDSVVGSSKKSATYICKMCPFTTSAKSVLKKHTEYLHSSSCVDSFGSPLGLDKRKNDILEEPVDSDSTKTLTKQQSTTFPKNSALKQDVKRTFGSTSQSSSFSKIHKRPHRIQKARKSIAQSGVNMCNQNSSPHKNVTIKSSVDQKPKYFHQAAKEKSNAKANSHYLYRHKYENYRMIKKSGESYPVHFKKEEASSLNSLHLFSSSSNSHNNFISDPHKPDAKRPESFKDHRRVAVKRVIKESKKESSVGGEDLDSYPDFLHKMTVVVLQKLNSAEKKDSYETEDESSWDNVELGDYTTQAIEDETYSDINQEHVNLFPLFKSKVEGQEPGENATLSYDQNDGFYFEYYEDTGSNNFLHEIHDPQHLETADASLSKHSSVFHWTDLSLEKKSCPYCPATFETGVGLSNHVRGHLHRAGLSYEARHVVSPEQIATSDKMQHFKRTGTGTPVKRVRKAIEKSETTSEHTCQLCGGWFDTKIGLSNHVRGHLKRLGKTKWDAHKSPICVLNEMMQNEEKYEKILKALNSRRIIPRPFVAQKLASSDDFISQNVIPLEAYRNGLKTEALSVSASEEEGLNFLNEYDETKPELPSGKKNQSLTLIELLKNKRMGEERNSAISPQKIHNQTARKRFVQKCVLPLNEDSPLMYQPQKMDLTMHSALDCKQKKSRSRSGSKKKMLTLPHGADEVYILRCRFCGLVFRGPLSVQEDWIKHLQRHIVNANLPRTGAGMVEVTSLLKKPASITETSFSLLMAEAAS
# UniProt Q9UNX4, sequence (Q9UNX4 whole entry, looked up): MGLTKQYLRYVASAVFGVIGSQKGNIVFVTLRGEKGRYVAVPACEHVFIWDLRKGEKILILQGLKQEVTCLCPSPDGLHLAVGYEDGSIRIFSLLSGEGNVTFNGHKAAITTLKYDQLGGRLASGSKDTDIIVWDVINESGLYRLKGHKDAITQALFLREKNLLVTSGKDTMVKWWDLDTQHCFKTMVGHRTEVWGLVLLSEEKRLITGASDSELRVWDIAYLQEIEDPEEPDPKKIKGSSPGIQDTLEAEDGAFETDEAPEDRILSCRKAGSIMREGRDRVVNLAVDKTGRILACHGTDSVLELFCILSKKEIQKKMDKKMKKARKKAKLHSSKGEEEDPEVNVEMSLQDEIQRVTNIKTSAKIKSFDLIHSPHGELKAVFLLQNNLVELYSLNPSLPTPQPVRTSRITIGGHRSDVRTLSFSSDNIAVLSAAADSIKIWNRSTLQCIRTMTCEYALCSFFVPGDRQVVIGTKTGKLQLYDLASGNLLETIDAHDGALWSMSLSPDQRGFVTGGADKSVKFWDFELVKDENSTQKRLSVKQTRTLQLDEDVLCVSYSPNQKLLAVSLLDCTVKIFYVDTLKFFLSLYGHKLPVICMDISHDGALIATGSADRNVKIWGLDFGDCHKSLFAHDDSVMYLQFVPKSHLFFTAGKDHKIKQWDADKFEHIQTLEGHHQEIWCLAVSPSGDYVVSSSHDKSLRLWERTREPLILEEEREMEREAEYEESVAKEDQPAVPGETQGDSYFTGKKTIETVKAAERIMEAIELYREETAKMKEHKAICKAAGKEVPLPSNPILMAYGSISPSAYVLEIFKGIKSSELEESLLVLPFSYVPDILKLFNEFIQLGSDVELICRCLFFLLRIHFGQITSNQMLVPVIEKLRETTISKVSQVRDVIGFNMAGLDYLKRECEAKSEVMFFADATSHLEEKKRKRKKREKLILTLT
# UniProt Q9Y2D9, sequence (Q9Y2D9 whole entry, looked up): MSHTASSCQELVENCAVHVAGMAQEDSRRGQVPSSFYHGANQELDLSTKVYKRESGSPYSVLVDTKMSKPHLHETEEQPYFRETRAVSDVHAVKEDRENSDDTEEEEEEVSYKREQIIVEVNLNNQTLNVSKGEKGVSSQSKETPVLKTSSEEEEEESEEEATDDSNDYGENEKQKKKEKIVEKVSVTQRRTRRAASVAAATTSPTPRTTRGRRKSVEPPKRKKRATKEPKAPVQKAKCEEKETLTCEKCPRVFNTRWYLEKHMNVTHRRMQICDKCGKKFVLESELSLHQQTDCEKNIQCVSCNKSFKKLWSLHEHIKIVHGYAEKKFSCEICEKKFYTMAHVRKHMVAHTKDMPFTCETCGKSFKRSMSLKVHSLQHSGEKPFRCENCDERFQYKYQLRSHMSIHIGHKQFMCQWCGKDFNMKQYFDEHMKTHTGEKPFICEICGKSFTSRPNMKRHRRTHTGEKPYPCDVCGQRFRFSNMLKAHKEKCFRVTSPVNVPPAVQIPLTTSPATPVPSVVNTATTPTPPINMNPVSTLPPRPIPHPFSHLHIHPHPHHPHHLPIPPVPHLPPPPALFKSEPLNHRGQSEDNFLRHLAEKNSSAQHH
# UniProt Q15906, sequence (Q15906 whole entry, looked up): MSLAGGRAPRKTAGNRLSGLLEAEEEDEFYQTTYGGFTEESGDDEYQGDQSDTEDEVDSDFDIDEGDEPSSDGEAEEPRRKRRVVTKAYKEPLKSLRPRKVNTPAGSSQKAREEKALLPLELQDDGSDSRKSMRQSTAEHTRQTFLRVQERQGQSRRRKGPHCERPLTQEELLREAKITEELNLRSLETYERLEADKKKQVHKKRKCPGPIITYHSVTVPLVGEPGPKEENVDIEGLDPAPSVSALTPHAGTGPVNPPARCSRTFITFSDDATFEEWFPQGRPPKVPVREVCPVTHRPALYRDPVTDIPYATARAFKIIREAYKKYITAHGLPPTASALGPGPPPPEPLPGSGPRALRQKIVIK
# UniProt P15498, sequence (P15498 whole entry, looked up): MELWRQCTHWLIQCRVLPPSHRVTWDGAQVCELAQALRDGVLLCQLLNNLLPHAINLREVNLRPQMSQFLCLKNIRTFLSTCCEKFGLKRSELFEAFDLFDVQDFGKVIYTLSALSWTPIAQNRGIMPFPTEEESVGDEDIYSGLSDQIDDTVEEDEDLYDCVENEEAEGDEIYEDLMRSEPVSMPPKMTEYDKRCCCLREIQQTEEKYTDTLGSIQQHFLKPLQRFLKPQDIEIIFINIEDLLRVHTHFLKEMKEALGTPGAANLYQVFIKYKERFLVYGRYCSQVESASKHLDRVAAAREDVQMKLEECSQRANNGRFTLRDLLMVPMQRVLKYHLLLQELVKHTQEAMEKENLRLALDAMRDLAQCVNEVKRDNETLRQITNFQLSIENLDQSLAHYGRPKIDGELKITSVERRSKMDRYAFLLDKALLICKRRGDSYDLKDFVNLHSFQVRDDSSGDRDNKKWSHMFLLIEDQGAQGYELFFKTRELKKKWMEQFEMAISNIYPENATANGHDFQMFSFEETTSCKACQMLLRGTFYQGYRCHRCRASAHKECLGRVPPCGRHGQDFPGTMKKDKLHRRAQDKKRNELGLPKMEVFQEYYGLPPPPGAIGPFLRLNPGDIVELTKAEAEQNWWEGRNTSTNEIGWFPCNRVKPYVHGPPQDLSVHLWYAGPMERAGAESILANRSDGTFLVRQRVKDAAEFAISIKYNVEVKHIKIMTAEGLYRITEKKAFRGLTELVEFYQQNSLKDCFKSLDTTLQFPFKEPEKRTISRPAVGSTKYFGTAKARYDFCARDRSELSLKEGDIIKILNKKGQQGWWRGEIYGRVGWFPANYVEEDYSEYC
Target,log2 fold change (nilotinib),log2 fold change [1],log2 fold change (dasatinib),log2 fold change [2],log2 fold change [3],log2 fold change (quisinostat),log2 fold change (tipifarnib),log2 fold change [4],log2 fold change [5],log2 fold change [6],log2 fold change [7],log2 fold change (vorinostat),log2 fold change (silmitasertib),log2 fold change [8],log2 fold change (entospletinib)
WRB (UniProt O00258),0.06,-0.017,-0.014,0.183,0.082,0.015,-0.044,-0.005,0.071,0.024,0.082,0.131,-0.055,-0.012,0.146
ZMYM1 (UniProt Q5SVZ6),0.023,-0.036,0.006,-0.019,0.007,-0.08,-0.012,0.03,0.003,0.028,-0.014,-0.202,0.042,-0.004,0.021
WDR3 (UniProt Q9UNX4),0.055,0.001,-0.069,-0.016,0.027,0.044,-0.003,0.021,0.023,0.009,-0.031,-0.255 (active),0.044,0.01,-0.001
ZNF346 (UniProt Q9UL40),-0.005,0.02,-0.099,0.021,0.014,-0.014,0.015,0.005,0.011,0.01,–,0.137,0.018,-0.05,0.02
USP22 (UniProt Q9UPT9),-0.032,0.002,0.022,0.037,0.028,-0.065,-0.028,0.004,–,-0.012,-0.069,-0.323 (active),-0.045,0.001,0.059
ZNF644 (UniProt Q9H582),-0.062,0.153,0.066,0.017,-0.061,-0.026,-0.012,0.058,–,-0.167,-0.007,0.222,-0.092,0.016,-0.022
WSB1 (UniProt Q9Y6I7),–,–,-0.194,–,0.012,–,–,–,–,–,–,–,–,–,–
XPOT (UniProt F5GYW6),–,–,–,–,–,–,–,–,-0.192,–,–,–,–,–,–
VPS72 (UniProt Q15906),0.029,0.032,-0.054,0.05,0.073,0.005,0.088,0.05,-0.03,-0.036,0.11,-0.401 (active),-0.018,-0.029,-0.014
WIPI1 (UniProt Q5MNZ9),0.011,-0.198,0.06,0.314 (active),-0.028,0.013,0.003,-0.011,0.009,0.011,–,0.088,-0.051,0.026,-0.001
ZSCAN26 (UniProt Q16670),–,–,–,–,–,0.169,–,-0.093,–,–,–,–,–,-0.024,–
ZNF146 (UniProt Q15072),–,–,-0.028,–,0.188,–,–,–,–,–,–,–,–,–,–
ZNF652 (UniProt Q9Y2D9),–,–,–,–,–,0,–,-0.036,–,–,–,–,–,-0.042,–
UTRN isoform 2 (UniProt P46939),–,–,–,–,–,–,–,–,–,0.21,–,0.173,-0.144,–,-0.424
ULK3 isoform 4 (UniProt Q6PHR2),–,–,0.035,–,-0.181,-0.11,–,0.296,0.133,-0.157,-0.102,-0.05,0.242,0.046,0.273
VAV1 (UniProt P15498),0.022,-0.031,0.007,0.009,0.04,0.022,0,-0.018,0.007,-0.054,-0.003,-0.268 (active),0,-0.027,0.004
ZNF281 (UniProt Q9Y2X9),–,–,-0.041,–,0.031,0.151,–,-0.028,–,0.02,–,-0.403 (active),-0.084,-0.072,–
